# Reference: PubChem BioAssay AID642 (Vanderbilt High Throughput Screening Facility, 2007)
# Out of some 2,200 compounds screened, about 2,000 (91%) were called active. The set was probably picked from earlier hits. Not all results are given here. A number with no mark means an inactive call.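 The calls were made as follows: active = luminescence in either of two replicates above the same-plate mean plus 3 SD of the low-dose dopamine control; inactive = the rest.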
# Target: D(1A) dopamine receptor (Homo sapiens) (UniProt P21728)
# Test: potentiation of dopamine EC30 D1 response – cell-based, HEK293 D1, CRE-luciferase, duplicate, confirmation (AID 642)
# Conditions: at 10 µM, stronger effect = higher value
# D(1A) dopamine receptor (Homo sapiens), sequence (P21728 whole entry, looked up): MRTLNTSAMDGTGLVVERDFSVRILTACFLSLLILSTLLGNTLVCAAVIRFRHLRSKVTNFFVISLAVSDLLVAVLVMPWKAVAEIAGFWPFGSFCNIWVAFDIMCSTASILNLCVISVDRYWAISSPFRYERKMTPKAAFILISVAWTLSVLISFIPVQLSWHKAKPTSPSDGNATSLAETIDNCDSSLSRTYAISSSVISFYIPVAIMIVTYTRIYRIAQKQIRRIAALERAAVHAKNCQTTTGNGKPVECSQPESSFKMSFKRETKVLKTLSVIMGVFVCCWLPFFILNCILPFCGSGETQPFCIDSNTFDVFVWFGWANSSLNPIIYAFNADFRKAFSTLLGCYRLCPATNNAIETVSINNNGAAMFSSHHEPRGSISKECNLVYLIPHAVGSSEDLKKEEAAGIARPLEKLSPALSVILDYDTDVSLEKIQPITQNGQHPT
row,SMILES,luminescence
1,COC(=O)C(C)C1Sc2ccccc2NC1=O (configuration not stated),11200 (active)
2,COc1ccc(Nc2oc(-c3ccccc3Cl)nc2C#N)cc1,15100 (active)
3,CCOc1cccc(-n2nnnc2-c2ccc(OC)cc2)c1,10400 (active)
4,CCCc1nc(N)nc2c1C(=O)CC(C)(C)C2,24100 (active)
5,CCC(=O)NC(=Nc1nc2ccccc2s1)NC(=O)CC,18700 (active)
6,COc1cc(-c2nn3c(-c4cccc(C)c4)nnc3s2)cc(OC)c1OC,12800 (active)
7,O=S(=O)(c1cccs1)N1CCc2ccccc2C1,12600 (active)
8,CC(C)n1c(C(O)c2ccccc2)nc2ccccc21 (configuration not stated),6650 (active)
9,CC(C)c1cc(C(=O)O)on1,5510
10,CC1CCN(c2nc3c(c(=O)[nH]c(=O)n3C)n2CCCc2ccccc2)CC1,14000 (active)
11,Cn1c(=O)c2cn(-c3cccc4ccccc34)cc2n(C)c1=O,8890 (active)
12,COc1ccc(S(=O)(=O)Nc2ccc(S(=O)(=O)N3CCCCC3)cc2)cc1OC,13000 (active)
13,CCCn1c(=NC(C)=O)c(C(=O)OCC)cc2c(=O)n3ccccc3nc21,9880 (active)
14,CCCCSc1nc2c(c(=O)n1CC)SC(C)C2 (configuration not stated),8100 (active)
15,CCOc1ccccc1C1CC(c2ccccc2)Nc2nc(N)nn21 (configuration not stated),10100 (active)
16,CC(=O)Nc1cccc(Oc2cc(C#N)c(C#N)cc2N2CCOCC2)c1,18800 (active)
17,CCSc1nc(C)nc2c1oc1ccccc12,15900 (active)
18,COc1nc(NCc2ccc(Cl)cc2)nc(OC)n1,13700 (active)
19,CCOc1cc(C(=O)N2CCc3cc(OC)c(OC)cc3C2)ccc1OC(F)F,24600 (active)
20,C/C(=C\C(=O)c1ccccc1)Nc1cccc(O)c1,3550 (active)
21,CCc1ccc2oc(=O)cc(CN3CCCCC3C)c2c1 (configuration not stated),10700 (active)
22,COC(=O)Nc1ncc(CN2C(=O)c3ccccc3C2=O)s1,9780 (active)

row,SMILES,luminescence
1,COc1ccc(-c2nnco2)cc1OC,10800 (active)
2,CCCc1nc(-c2ccccc2O)n(-c2ccccc2)n1,14800 (active)
3,c1ccc(-c2nnc3n2NC(c2ccc4c(c2)OCO4)S3)cc1 (configuration not stated),13600 (active)
4,CCc1cc(=O)oc2cc(OCC(=O)N3CCCc4ccccc43)ccc12,14000 (active)
5,O=C(c1ccco1)N1CCN=C1SCc1cccc(Cl)c1,9520 (active)
6,FC(F)(F)c1cc(-c2ccco2)nc(N2CCOCC2)n1,24200 (active)
7,O=C(NCc1ccccn1)c1ccc2nc(-c3ccco3)c(-c3ccco3)nc2c1,10400 (active)
8,N#Cc1nc(Cc2ccccc2)oc1NCCc1ccccc1,8810 (active)
9,COc1ccc(CCNC(=O)CCn2c(=O)oc3ccccc32)cc1OC,12500 (active)
10,CCCSc1nc2c(c(=O)[nH]c(=O)n2C)n1CCc1ccccc1,24800 (active)
11,COc1ccc(-n2c(Cc3cccn3C)nnc2SCC(=O)Nc2cc(C)cc(C)c2)cc1,4890
12,O=C(CSc1nnc2scc(-c3ccc(F)cc3)n12)NCc1ccco1,11300 (active)
13,O/N=C(\c1ccc2c(c1)OCCO2)C1CCCCC1,10600 (active)
14,CCOC(=O)c1c(NC(=O)CSc2nnc(CN3CCOCC3)n2C)sc2c1CCCC2,11600 (active)
15,CCOc1ccc(-c2nnn(CC(=O)N3CCN(c4ccc(OC)cc4)CC3)n2)cc1OCC,9620 (active)
16,CCCS(=O)(=O)N1CCC(C(=O)NCCc2ccc(OC)c(OC)c2)CC1,7140
17,CC1Oc2ccccc2N(Cc2cccnc2)C1=O (configuration not stated),10900 (active)
18,c1coc(-c2nc3nc4ccccc4n3nc2-c2ccco2)c1,14000 (active)
19,CCOc1ccc(Nc2oc(Cc3ccccc3)nc2C#N)cc1,10900 (active)
20,COc1ccc(NC(=O)C2CCCN(S(=O)(=O)c3cccc4cccnc34)C2)cc1OC (configuration not stated),13800 (active)
21,CCOc1ccc2[nH]c(=O)c(C(c3nnnn3CCOC)N3CCOCC3)cc2c1 (configuration not stated),5420
22,c1ccc2c(NCC3CCCO3)nc(-c3ccncc3)nc2c1 (configuration not stated),9880 (active)

row,SMILES,luminescence
1,COC(=O)c1ccccc1NC(=O)C1CCN(S(=O)(=O)c2cc(OC)ccc2OC)CC1,13600 (active)
2,COc1ccc(-c2nnn(Cc3nc(N)nc(N4CCCCC4)n3)n2)cc1,12600 (active)
3,CCOc1cc(-c2noc(CCC(=O)N3CCOCC3)n2)ccc1OC,10500 (active)
4,CN1CCN(CC(O)COCc2ccc3c(c2)OCO3)CC1 (configuration not stated),6270 (active)
5,N#CCCN1CCN(S(=O)(=O)c2ccc(S(=O)(=O)NC3CCCCC3)cc2)CC1,5770 (active)
6,CCOc1ccc2c(c1)cc(CN(C(=O)CC)C1CCCCC1)c1nnnn12,16400 (active)
7,O=C(NCc1ccco1)c1cnn2c(C(F)(F)F)cc(-c3ccco3)nc12,8660 (active)
8,N#CCSc1nc2ccccc2c(=O)n1-c1ccccc1,19300 (active)
9,Cc1cc(C(F)(F)F)nn1-c1nc(-c2ccco2)cc(C(F)(F)F)n1,8160 (active)
10,C/C(Cl)=C\Cn1c(Nc2cccc(C)c2)nc2c1c(=O)n(C)c(=O)n2C,12000 (active)
11,C#CCNc1nc(C(C)C)nc2c1nnn2Cc1ccccc1F,11700 (active)
12,CCn1nc(C(=O)OCC(=O)N2c3ccccc3CC2C)c2ccccc2c1=O (configuration not stated),13900 (active)
13,COc1ccc(Nc2cc(C)nc(-n3nc(C)cc3C)n2)cc1,13700 (active)
14,CC(C)C1C2=C(CC(C)(C)CC2=O)ON1c1ccccc1 (configuration not stated),12900 (active)
15,Cc1cc(C)c2c(n1)nn1c(-n3ccnc3)cc(C)nc21,11600 (active)
16,COc1ncnc2c1N=C1CC(C)(C)CC(N)=C1S2,8600 (active)
17,Cc1ccc(-c2nn(-c3ccccc3)cc2CN(Cc2ccccc2)C(=O)CCC(=O)O)o1,9380 (active)
18,CCn1c(=N)c(S(=O)(=O)c2ccc(F)cc2)cc2c(=O)n3ccccc3nc21,18300 (active)
19,COc1ccc(-c2nn3c(-c4ccccc4)nnc3s2)cc1OC,22300 (active)
20,CCNc1nc(NCC)nc(N(C)n2cnnc2)n1,15800 (active)
21,CCCn1c(=O)c2[nH]c(C3CCCC3)nc2n(CCC)c1=O,22800 (active)
22,CN(C)c1nc(N)nc(CSc2nnnn2-c2cccc3ccccc23)n1,7470 (active)

row,SMILES,luminescence
1,C=CCSc1nc2c(c(=O)[nH]1)C(C(C)C)C(C#N)=C(N)O2 (configuration not stated),18500 (active)
2,CCOC(=O)c1cc(C)sc1NC(=O)C1CCC1,19700 (active)
3,COC(=O)C1=C(C)NC2=C(C(=O)c3ccccc32)C1c1ccc(-c2ccc(C(=O)O)cc2)o1 (configuration not stated),12100 (active)
4,CC1CCN(c2oc(-c3ccccc3F)nc2C#N)CC1,8980 (active)
5,c1ccc(COc2nsnc2N2CCOCC2)cc1,9440 (active)
6,COc1ncnc2sc3c(c12)CCCC3,9980 (active)
7,COc1ccc(CCNc2ncnc3nc[nH]c23)cc1OC,14700 (active)
8,COc1ccc(CCN(C)C(=O)C2CCCN(Cc3ccc(OC)c(OC)c3)C2)cc1OC (configuration not stated),7890 (active)
9,Oc1ccc(-c2csc(Nc3cccnc3)n2)cc1,10600 (active)
10,CCOc1ccc(Cn2c(SCCCCC#N)nc3c2c(=O)n(C)c(=O)n3C)cc1OCC,14200 (active)
11,COc1ccc(-c2cc(C(F)(F)F)nc(S(C)(=O)=O)n2)cc1OC,10100 (active)
12,CCOC(=O)/C=c1\s/c(=C\c2ccccc2OC)c(=O)n1CC(=O)N1CCOCC1,15600 (active)
13,Cc1ccc(S(=O)(=O)c2c(N)n(C)c3nc4ccccc4nc23)cc1,11800 (active)
14,COc1ccc(-c2n[nH]c(C)c2-c2ccc(OC)c(OC)c2)c(O)c1,7480 (active)
15,CCCN1Cc2cccc(C(=O)NCc3ccccc3)c2C1=O,12000 (active)
16,COC(=O)[C@H](C(C)C)n1c(C)c(C(C)=O)c(C(C)=O)c1C,7760
17,CCCCc1c(O)nc2n(c1=O)CCS2,4500
18,CCOC(=O)c1c(NC(=O)CSc2nnc(Cc3csc(N)n3)n2C)sc(C)c1C,9070 (active)
19,CCSc1ncnc2c(C#N)c3n(c12)CCCCC3,18600 (active)
20,CC1(C)Cc2ccccc2-c2nc(CN3CCOCC3)[nH]c(=O)c21,19300 (active)
21,CC(=O)OC(C)C[N+](C)(C)C (configuration not stated),6620 (active)
22,COc1cc(NC(=O)N2CCOCC2)cc(OC)c1,7060

row,SMILES,luminescence
1,O=c1cc(-c2ccccc2)nc(N2CCCCC2)[nH]1,12700 (active)
2,CC(=O)c1ccc(Oc2cc(C)nc(-n3nc(C)cc3C)n2)cc1,17900 (active)
3,COc1ccc(CCNC(=O)c2cc3sccc3n2C)cc1OC,7950
4,N#Cc1nc(N)nc(N(c2ccccc2)c2ccccc2)n1,13100 (active)
5,N#Cc1c(N)sc2c1CCN(C(=O)OCc1ccccc1)C2,11700 (active)
6,Cc1ccc(C2CC(c3cccc(C)c3)n3nc(N)nc3N2)cc1 (configuration not stated),8720 (active)
7,CCn1ncc(C2=NOC(C(=O)Nc3ccccc3C(=O)OC)C2)c1C (configuration not stated),14000 (active)
8,Cc1nn(-c2ccccc2)c2c1C(=O)NC(=O)C(C)(C)C2,17700 (active)
9,C=CCn1cnc2scc(-c3ccccc3)c2c1=O,16400 (active)
10,O=C(C1CCC1)N1CCc2cc(S(=O)(=O)NCc3cccnc3)ccc21,13000 (active)
11,Cc1ccc(C2CC(c3cccc(Br)c3)n3nc(N)nc3N2)cc1 (configuration not stated),10800 (active)
12,CCn1cc(C(=O)NCC2COc3ccccc3O2)c2cc(OC)c(OC)cc2c1=O (configuration not stated),9310 (active)
13,Cn1c(=O)c2[nH]c(NCC3CCCO3)nc2n(-c2ccccc2)c1=O (configuration not stated),8480 (active)
14,Nc1ccc(S(=O)(=O)NC(=O)c2ccccc2)cc1,5620
15,COc1ccc(-c2nnc(SCC(=O)NC3CCCCC3)o2)cc1OC,12200 (active)
16,COc1ccc(S(=O)(=O)N(C)CC(=O)Nc2ccc3c(c2)OCCO3)cc1OC,7550 (active)
17,Cn1c(/C(C#N)=C2/CCCCCN2)nc2ccccc21,15000 (active)
18,CCOC(=O)c1cc2n(c1C)-c1ccccc1C2=O,9350 (active)
19,CCCCNc1nc2ccccc2nc1NS(=O)(=O)c1cccs1,15900 (active)
